Our source for the growth values is PubChem BioAssay (NCI).

Test systems include DU-145 prostate; K-562 leukemia; MALME-3M melanoma; MDA-MB-231 breast; RXF 393 renal; SF-268 CNS; SF-295 CNS; SF-539 CNS; UACC-257 melanoma; M14 melanoma.
Experiment in all cases: NCI-60 one-dose screen, 48 h (100 = growth as untreated, 0 = no growth, -100 = all killed)
What all share (conditions): 10 µM unless noted

The panel holds about 83,000 compounds, 20% with a hit somewhere; the sample as a whole holds those more often.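 Activity criterion: percent growth below 10, measured after cells in 96-well plates were exposed to a single compound concentration for 48 hours.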 Unmarked numbers belong to inactive results. The source made the active and inactive calls.

Turning to `Cn1nc(C(F)(F)F)c(-c2cc(C(F)(F)F)cc(C(F)(F)F)c2)c1-c1ccc(OCc2ccc(Cl)cc2)cc1O`, the growth in the assay on DU-145 prostate was 20.6%; with K-562 leukemia, 1.63% (active); with MALME-3M melanoma it was -15.9% (active); in the assay with MDA-MB-231 breast, -31.5% (active); in the assay on RXF 393 renal it was -14.5% (active); in the assay with SF-268 CNS, 16.6%. The growth in the assay on SF-295 CNS was -22.6% (active); in the assay on SF-539 CNS, 2.13% (active); in the assay on UACC-257 melanoma, -7.16% (active); with M14 melanoma, 6.3% (active).
For the compound `O=C1C(Cl)=C(NCCCN(CCCNC2=C(Cl)C(=O)c3ccccc3C2=O)C2=C(Cl)C(=O)c3ccccc3C2=O)C(=O)c2ccccc21`, the growth in the assay with DU-145 prostate was -88% (active); in the assay on K-562 leukemia, 12.2%; with MALME-3M melanoma, -28.4% (active); with MDA-MB-231 breast, 38.5%; in the assay with RXF 393 renal, 85.3%; in the assay with SF-268 CNS it was 74.7%. The growth in the assay with SF-295 CNS is 91.4%; with SF-539 CNS it was 88.3%; with UACC-257 melanoma it was 52.6%; in the assay on M14 melanoma it was 11.7%.
Take `CC(=O)Nc1nc2c(c(N)c1C#N)C(c1cccc(Cl)c1)C1=C(CCCC1=O)N2c1sc2c(c1C#N)CCCC2` (stereo not given): the growth was 72.5% in the assay on DU-145 prostate; 29.8% with K-562 leukemia; 83.3% with MALME-3M melanoma; 67.1% with MDA-MB-231 breast; 16.2% in the assay with RXF 393 renal; 66.3% in the assay on SF-268 CNS. In addition, the growth with SF-295 CNS is 44%; in the assay with SF-539 CNS it was 65%; with UACC-257 melanoma, 54.4%; with M14 melanoma, 52.2%.
`N#Cc1c(-c2ccc(F)cc2)nc(N/N=C/c2cccc(O)c2)nc1N1CCOCC1`: the growth in the assay on DU-145 prostate was 65.9%; in the assay on K-562 leukemia, 67.5%; with MALME-3M melanoma, 100%; with MDA-MB-231 breast, 96.8%; in the assay with RXF 393 renal it was 53.9%; in the assay on SF-268 CNS it was 88.3%. Also, the growth with SF-295 CNS is 98.9%; in the assay with SF-539 CNS it was 78.4%; in the assay on UACC-257 melanoma, 88.8%; in the assay with M14 melanoma it was 85.6%.
Consider `O=C1CC(c2ccc(O)c(O)c2)Oc2cc(O)c([C@@H]3O[C@H](CO)[C@@H](O)[C@H](O)[C@H]3O)c(O)c21` (stereo not given in full), for which the growth is 105% with DU-145 prostate; 96.8% in the assay with K-562 leukemia; 110% with MALME-3M melanoma; 101% with MDA-MB-231 breast; 103% in the assay with RXF 393 renal; 102% in the assay on SF-268 CNS. In addition, the growth with SF-295 CNS is 103%; in the assay with SF-539 CNS, 100%; in the assay on UACC-257 melanoma, 106%; in the assay on M14 melanoma, 102%.
Regarding `O=CN1N=C(c2ccc(F)cc2)CC1c1cccc(Nc2ccnc3cc(C(F)(F)F)ccc23)c1` (stereo not given), the growth in the assay on DU-145 prostate was 70.9%; with K-562 leukemia, 22.7%; in the assay with MALME-3M melanoma, 67.9%; in the assay on MDA-MB-231 breast, 72.5%; in the assay on RXF 393 renal, 71.2%; in the assay on SF-268 CNS, 51.9%. The growth in the assay on SF-295 CNS was 44.2%; in the assay on SF-539 CNS, 77.5%; with UACC-257 melanoma, 48.6%; in the assay on M14 melanoma, 70%.
Turning to `COc1ccccc1Nc1nnc(-c2ccc(Cl)cc2)o1`, the growth in the assay on DU-145 prostate is 72.3%; in the assay with K-562 leukemia, 11.7%; in the assay with MALME-3M melanoma it was 46.3%; in the assay with MDA-MB-231 breast, 63.5%; in the assay with RXF 393 renal, 74.6%; in the assay on SF-268 CNS, 60.5%. Also, the growth was 40.3% in the assay on SF-295 CNS, 57.1% in the assay with SF-539 CNS, 65.8% in the assay with UACC-257 melanoma and 21.7% in the assay with M14 melanoma.
On to `COc1ccc(-c2nnc(N3CCN(C(=O)CN4CCN(c5ccc(OC)cc5)CC4)CC3)nc2-c2ccc(OC)cc2)cc1`, for which the growth in the assay on DU-145 prostate was -16.3% (active); in the assay with K-562 leukemia, -56.7% (active); in the assay on MALME-3M melanoma, -72.7% (active); in the assay with MDA-MB-231 breast, 8.6% (active); in the assay with RXF 393 renal, -34.8% (active); in the assay with SF-268 CNS, -32.4% (active). Moreover, the growth was -60.6% (active) in the assay on SF-295 CNS, 32% in the assay on SF-539 CNS, -8.52% (active) in the assay with UACC-257 melanoma and -17.3% (active) in the assay on M14 melanoma.
For `CCC[S@@](=O)c1ccc2nc(NC(=O)OC)[nH]c2c1`, the growth with DU-145 prostate is 107%; with K-562 leukemia it was 40.9%; with MALME-3M melanoma it was 89.2%; with MDA-MB-231 breast, 83.3%; in the assay with RXF 393 renal it was 95.2%; in the assay with SF-268 CNS it was 96.1%. Besides, the growth in the assay with SF-295 CNS was 88%; with SF-539 CNS, 90.8%; with UACC-257 melanoma, 57%; in the assay on M14 melanoma, 73.2%.
`C=C(C)[C@@H]1CC[C@]2(C(=O)O)CC[C@]3(C)[C@H](CC[C@@H]4[C@@]5(C)C[C@@H](CC#Cc6ccc(Cl)cc6)C(=O)C(C)(C)[C@@H]5CC[C@]43C)[C@@H]12`: the growth was 39.4% with DU-145 prostate; 28.8% in the assay with K-562 leukemia; 21.2% in the assay on MALME-3M melanoma; 6.05% (active) in the assay with MDA-MB-231 breast; 62.4% in the assay with RXF 393 renal; 74.1% with SF-268 CNS. Further, the growth in the assay with SF-295 CNS was 41.3%; with SF-539 CNS, 57%; with UACC-257 melanoma, 75.6%; in the assay with M14 melanoma, 1.24% (active).
With `O=c1nc(-c2ccccc2)c2cc(-c3ccc(N4CCCC4)nc3)ccc2[nH]1`, the growth is 85% in the assay on DU-145 prostate; 16.4% in the assay on K-562 leukemia; 89.6% in the assay with MALME-3M melanoma; 59.8% in the assay with MDA-MB-231 breast; 81.2% with RXF 393 renal; 83.2% in the assay on SF-268 CNS. The growth was 39.4% with SF-295 CNS, 73.8% with SF-539 CNS, 88.6% in the assay with UACC-257 melanoma and 47.9% in the assay with M14 melanoma.
As to `CC(=O)OC[C@]12CC[C@@H](c3cn(Cc4ccc(Cn5cc([C@@H]6CC[C@]7(COC(C)=O)CC[C@]8(C)[C@H](CC[C@@H]9[C@@]%10(C)CC[C@H](OC(C)=O)C(C)(C)[C@@H]%10CC[C@]98C)[C@@H]67)nn5)cc4)nn3)[C@@H]1[C@H]1CC[C@@H]3[C@@]4(C)CC[C@H](OC(C)=O)C(C)(C)[C@@H]4CC[C@@]3(C)[C@]1(C)CC2`, the growth in the assay on DU-145 prostate was 103%; in the assay with K-562 leukemia it was 94.7%; with MALME-3M melanoma it was 98.8%; in the assay with MDA-MB-231 breast, 96.9%; with RXF 393 renal it was 105%; in the assay on SF-268 CNS, 88.8%. Besides, the growth in the assay with SF-295 CNS is 98.8%; in the assay with SF-539 CNS it was 98.7%; in the assay on UACC-257 melanoma, 93.3%; in the assay with M14 melanoma, 103%.
For `COc1cccc(NC(=O)Nc2ccc(Nc3ncnc4[nH]c(C)c(C)c34)cc2)c1`, the growth in the assay with DU-145 prostate was 110%; with K-562 leukemia, 94.4%; with MALME-3M melanoma it was 122%; in the assay with MDA-MB-231 breast, 108%; in the assay with RXF 393 renal it was 111%; with SF-268 CNS, 94%. Further, the growth in the assay on SF-295 CNS is 95.5%; with SF-539 CNS it was 69.3%; in the assay on UACC-257 melanoma it was 98.3%; with M14 melanoma it was 106%.
Turning to `CCOC(=O)/C=C1\SC(=Nc2ccc(C#N)cc2)N(CCN2C(=O)/C(=C/C(=O)OCC)SC2=Nc2ccc(C#N)cc2)C1=O`, the growth in the assay on DU-145 prostate was 41.7%; in the assay with K-562 leukemia, 7.43% (active); in the assay on MALME-3M melanoma it was 98.6%; with MDA-MB-231 breast, 16.3%; in the assay with RXF 393 renal, 49.7%; in the assay on SF-268 CNS, 29.7%. Besides, the growth in the assay with SF-295 CNS is 76.8%; in the assay on SF-539 CNS it was 41.6%; with UACC-257 melanoma, 77.3%; in the assay on M14 melanoma it was 52.3%.
